Measured values from PubChem BioAssay AID504853 (Southern Research Specialized Biocontainment Screening …, 2011).
Entries with a potency or affinity are not part of this list. Calls of active or inactive are those of the source. No rule for the calls is given here.

Experiment: HepG2 cell cytotoxicity, dose response, cytotoxicity control, set 3 (AID 504853)
Conditions: series mostly up to 50 µM

Compound | outcome
CCSc1nc(C)c(C)c(=O)[nH]1 | inactive
O=C(CSc1nc2ccccc2c(=O)[nH]1)N1CCOCC1 | inactive
O=c1[nH]c(SCc2ccccc2Cl)nc2c1CCCC2 | inactive
COc1cccc(NC(=O)CSc2nc3c(c(=O)[nH]2)CCC3)c1 | inactive
CCOC(=O)CSc1nc(C)c(C)c(=O)[nH]1 | inactive
Cc1cnc(SCC(=O)NC2CCCCC2)[nH]c1=O | inactive
Cc1ccc(NC(=O)COC(=O)CCc2c[nH]c3ccccc23)cc1[N+](=O)[O-] | inactive
O=C(CSc1nccc(=O)[nH]1)NC1CCCCC1 | inactive
Nc1cc(=O)[nH]c(SCC(=O)NC2CCCCC2)n1 | inactive
Cc1cc(=O)[nH]c(=S)[nH]1 | inactive
Cn1c(SCC(=O)NC2CCCCC2)nc2ccccc2c1=O | inactive
O=C(CSc1ncccn1)NC1CCCCC1 | inactive
COc1ccc(NC(=O)CSc2nc3ccccc3c(=O)[nH]2)cc1 | inactive
NC(=O)CSc1nc2ccccc2c(=O)[nH]1 | inactive
Cc1nc(SCC(N)=O)[nH]c(=O)c1C | inactive
CN1CCC(NC(=O)CSc2nc3ccccc3c(=O)[nH]2)CC1 | inactive
O=C(CSc1nc2ccccc2c(=O)[nH]1)NCc1ccc(Cl)cc1 | inactive
Cc1nc(SCC(=O)NCCC(C)C)[nH]c(=O)c1C | inactive
CC[N+](C)(CC)CCCCOc1ccc2c(c1)C(=O)c1cc(OCCCC[N+](C)(CC)CC)ccc1-2 | inactive
O=C(CSc1nc2c(c(=O)[nH]1)CCC2)NC1CCCCC1 | inactive
O=C(CSc1nc2ccccc2c(=O)[nH]1)NC1CCCCC1 | inactive
